26 molecules from PubChem BioAssay (NCATS) can be followed below.

Test [1] is described as follows: P-glycoprotein substrates identified in KB-3-1 adenocarcinoma cell line, qHTS therapeutic library screen (AID 1346986). Further: nearly all actives have a fitted effect of over 60% in size. The procedure, abridged: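 Cells seeded 500/well in DMEM/10% FCS; compounds pinned in dose-response; 72 h incubation; CellTiter-Glo added, 5 min, luminescence. KB-8-5-11 run ±tariquidar to test reversal of P-gp resistance.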
Test [2] can be described thus: P-glycoprotein substrates identified in KB-8-5-11 adenocarcinoma cell line, qHTS therapeutic library screen (AID 1346987). Further: nearly all actives have a fitted effect of over 65% in size. On activity change, negative = cytotoxicity: series mostly up to about 44 µM; on the % scale 0 is the no-effect control and ±100 the full control effect. The gist of the method:
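KB-8-5-11, a colchicine-selected P-gp-overexpressing KB-3-1 subline, was grown without colchicine for the assay. Cells were seeded at 500 cells/well, dosed in concentration-response and incubated 72 h at 37 degree C, 5% CO2. Viability was read by CellTiter-Glo luminescence.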
A general note: qHTS replaces the single test concentration by a dilution series.

Test [3] deals with Zika virus NS2B-NS3 protease (linked construct). As to the kind of experiment: Primary screen NINDS Rhodamine qHTS for Zika virus inhibitors (AID 1347160). Further: nearly all actives have a fitted effect of over 55% in size. Further: potency means the concentration at half of the fitted maximal effect. The gist of the method:
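In 10 mM Tris-HCl pH 8.0 containing 0.01% Tween 20, linked NS2B-NS3 protease (25 nM final) is exposed to test compounds for 15 min. Cleavage of 1.5 microM Rhodamine110 substrate is tracked by fluorescence over 15 min.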

The test system is the same in test [4]. As to the kind of experiment: Confirmatory screen NINDS AMC qHTS for Zika virus inhibitors (AID 1347152). Further: potency means the concentration at half of the fitted maximal effect; nearly all actives have a fitted effect of over 70% in size. The gist of the method:
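Enzyme (1 nM, linked construct) was preincubated with compound for 15 minutes at room temperature in 10 mM Tris-HCl pH 8.0 with 0.01% Tween 20. Bz-Nle-Lys-Arg-Arg-AMC was then added to 10 microM, and AMC fluorescence was recorded immediately and after 15 minutes.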

In test [5] the test system is Zika virus NS2B-NS3 protease (unlinked complex). Put plainly: Confirmatory screen GU AMC qHTS for Zika virus inhibitors (AID 1347153).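 Further: enzyme at 25 nM with substrate at 10 µM below its Km of 18.3 µM; potency means the concentration at half of the fitted maximal effect; nearly all actives have a fitted effect of over 70% in size.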 The gist of the method:
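Compounds were preincubated 15 min at room temperature with 25 nM noncovalent NS2B-NS3 protease at pH 8.0; AMC substrate added at 10 microM and 15-min fluorescence gain (340/450 nm) converted to percent inhibition, fitted 4-parameter.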

Test [6] in a line: Confirmatory screen GU Rhodamine qHTS for Zika virus inhibitors qHTS (AID 1347157). Further: potency means the concentration at half of the fitted maximal effect; nearly all actives have a fitted effect of over 70% in size. The gist of the method:
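In dose–response format, inhibition of unlinked protease (25 nM) was measured with 1.5 microM bis-peptide Rhodamine110 substrate. Aprotinin served as the intraplate control.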

Test [7] has as its system Zika virus NS2B-NS3 protease (unlinked complex). Put plainly: Primary screen GU Rhodamine qHTS for Zika virus inhibitors: Unlinked NS2B-NS3 protease assay (AID 1347159). Further: potency means the concentration at half of the fitted maximal effect; nearly all actives have a fitted effect of over 60% in size. The procedure, abridged: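 Percent inhibition derives from the 15-min fluorescence change (ex 480, em 540 nm), normalized to no-enzyme and no-inhibitor wells. Reactions contained 25 nM NS2B-NS3 complex and 1.5 microM substrate in 10 mM Tris-HCl pH 8.0.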

A short description of test [8]: Confirmatory screen NINDS Rhodamine qHTS for Zika virus inhibitors (AID 1347161). Further: potency means the concentration at half of the fitted maximal effect; nearly all actives have a fitted effect of over 60% in size. The gist of the method:
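Percent inhibition, normalized to uninhibited and enzyme-free controls, is fitted to a 4-parameter Hill equation. Fluorescence change comes from a 15-min cleavage of 1.5 microM bis-peptide Rhodamine110 substrate by 25 nM linked NS2B-NS3 at room temperature.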

Test [9] relates to Zika virus NS2B-NS3 protease (linked). Put plainly: 384 well plate NINDS AMC confirmatory qHTS for Zika virus inhibitors (AID 1347163). Further: potency means the concentration at half of the fitted maximal effect; nearly all actives have a fitted effect of over 50% in size. The gist of the method:
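Linked NS2B-NS3 protease (final 5 nM, 30 nM or 60 nM) was preincubated with compounds (final up to 1 mM) for ~15 minutes. Ac-VKTGKR-AMC substrate (final 30 microM) then reacted for 25 minutes at room temperature in the dark. Fluorescence (ex 355/em 460 nm) was normalized to no-enzyme and no-inhibitor controls.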

A short description of test [10]: Vero cells viability qHTS for Zika virus inhibitors (AID 1347167). Further: on the % scale 0 is the no-effect control and ±100 the full control effect. The gist of the method:
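Compounds were tested in concentration series on cells grown in DMEM containing 4% FBS. After 24 to 48 hours, cellular ATP was measured by luminescence with CellTiter Glo.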

A short description of test [11]: ZIKV-mCherry secondary qHTS for Zika virus inhibitors (AID 1347158). Further: potency means the concentration at half of the fitted maximal effect. The gist of the method:
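Vero cells (5,000/well) were given compound, then infected with ZIKV-mCherry at MOI 1 for 48–72 h at 37 °C. After PFA fixation and Hoechst staining, imaging gave percent mCherry-positive cells. The positivity threshold was RFU above 450, 3 SD over negative controls.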

The subject of test [12] is Zika virus NS2B-NS3 protease (linked construct). As to the kind of experiment: 384 well plate NINDS Rhodamine confirmatory qHTS for Zika virus inhibitors (AID 1347164).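 Further: fluorescence from protease cleavage of Ac-LKRR-rhodamine 110 substrate; nearly all actives have a fitted effect of over 65% in size.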 Further: potency means the concentration at half of the fitted maximal effect. The gist of the method:
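Enzyme (final 5/30/60 nM) + cpd (DMSO), ~15 min; add Ac-LKRR-Rd 10 microM final; 25 min RT, dark; FI ex 485/em 538; normalized to no-enzyme, no-inhibitor ctrls; aprotinin intraplate ctrl.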

Inconclusive results are not listed. Unmarked numbers belong to inactive results. Activity calls are given as the source filed them. The call rests on the fitted dose curve; in most records, active means well fitted curve in the direction sought with a large enough effect; inconclusive means small, poorly fitted or top-dose-only effect, or another doubt; inactive means no such curve, though single readings can be large; an effect the other way counts as inactive or inconclusive. *1 amine or outer side, *2 acyl side, *3 side chain or, on linkers, in order; H or OH if unused. Where a SMILES comes first, the peptide text is derived from it. [ ]: non-standard residue; d: D form. The star is where a group is joined. ξ: configuration not given here. X9 = CCC(C)(N*)C(=O)C1CC[C@@H](C(=O)N[C@@H](Cc2ccccc2)C(=O)NCC(=O)O)N1; X8 = O=C([C@@H]1CC(O)CN1[*:1])[*:2]; aIle = CC[C@@H](C)[C@H](N)C(=O)O; Thr(3ξ) = CC(O)[C@H](N)C(=O)O; ξIva = CCC(C)(N)C(=O)O; Aib = CC(C)(N)C(=O)O

In the case of `CC(C/C=C/C(C)(C)O)C1CCC(C)(O)C(O)C1` (stereo not drawn), the Potency entry in test [1], in [2] and in test [3] was “inactive” throughout.

Consider `O=C(O)c1ccnc2cc(C(OCC3CCC(F)(F)CC3)c3ccccc3Cl)[nH]c12` (stereo not drawn), for which, in [2], the Potency entry was “inactive”.

Turning to `C=C1CCC2C(C)(C)CCC[C@]2(C)[C@H]1CC/C(C)=C/C(=O)O` (stereo partly drawn), the Potency result in test [2] was “inactive”. Besides, the Potency is 44.1 µM (active) in test [4]; 39.3 µM (active) in test [5]; 11.1 µM (active) in [6]; 3.55 µM (active) in test [7]; 5.62 µM (active) in test [3]; 4.94 µM (active) in [8]. The Potency in test [9] is 2 µM (active). For the same molecule, in test [10], the call was inactive.

`COc1cc(C(=O)OCC2=CCC3C(C(=O)O)=COC(O[C@@H]4O[C@H](CO)[C@@H](O)[C@H](O)[C@H]4O)C23)ccc1O` (stereo partly drawn): the Potency result in [2] was “inactive”.

Take `C[C@H]1CC[C@H]2[C@@H](C=C[C@@](C)(O)[C@]2(C)C(=O)CCO)C1`: in test [2], the Potency result was “inactive”.

As to `C=C1C(O)C(O)C2(CC3C(C)=CCC4C(C)(C(=O)O)CCCC34C)OC2C1O` (stereo not drawn), the Potency result in test [2] was “inactive”.

For the molecule `C[C@H]1[C@H](C)CC[C@]2(C(=O)O)CC[C@]3(C)C(=CCC4[C@@]5(C)C[C@@H](O)[C@H](O)C(C)(C)C5CC[C@]43C)[C@H]12` (stereo partly drawn), the Potency result in test [2] was “inactive”.

Consider `C[C@@H]1O[C@@H](O[C@H]2[C@H](O[C@H]3[C@H](O[C@H]4CC[C@@]5(C)C(CC[C@]6(C)C5CC=C5[C@@H]7CC(C)(C)CC(=O)[C@]7(C)CC[C@]56C)[C@@]4(C)CO)O[C@H](C(=O)O)[C@@H](O)[C@@H]3O)O[C@H](CO)[C@H](O)[C@@H]2O)[C@H](O)[C@H](O)[C@H]1O` (stereo partly drawn), for which the outcome in test [2] was “inactive [at 9.29 µM]”.

`COc1cc(/C=C/c2ccccc2)c(C(=O)O)c(O)c1CC=C(C)C`: the Potency entry in [2] is “inactive”. Besides, the Potency in test [4] was 34.3 µM (active); in test [5] it was 34.3 µM (active); in [6], 3.06 µM (active); in test [7], 4.47 µM (active); in [3], 10 µM (active); in test [8] it was 4.85 µM (active). Moreover, the result in test [10] was inactive.

Turning to `C[C@@H]1C[C@@H](O)[C@@]23CO[C@]2(CO)C[C@@H](O)CC3[C@@]12CC(c1ccoc1)OC2=O` (stereo partly drawn), the Potency result in test [2] is “inactive”.

As for `O=C(OC[C@H]1O[C@@H](Oc2ccccc2COC(=O)C2(O)C=CCCC2O)[C@H](O)[C@@H](O)[C@@H]1O)c1ccccc1` (stereo partly drawn), in test [2], the Potency entry is “inactive”.

For `C=C1CCC2(C(=O)OC3OC(CO)C(O)C(O)C3O)CCC3(C)C(=CCC4C5(C)CCC(OC6OC(CO)C(OC7OC(C)C(O)C(O)C7O)C(OC7OCC(O)C(O)C7O)C6O)C(C)(C)C5CCC43C)C2C1` (stereo not drawn), in [2], the outcome is “inactive [at 9.29 µM]”.

As for `CCC(CC)CC1(C(=O)Nc2ccccc2SC(=O)C(C)C)CCCCC1`, the Potency entry in [2] is “inactive”.

`O=C(OCc1ccccc1O[C@@H]1O[C@H](CO)[C@@H](O)[C@H](O)[C@H]1O)C1(O)C=CCCC1O` (stereo partly drawn): the Potency entry in [2] is “inactive”.

Turning to `COc1cc2c(c(O)c1OC/C=C(\C)CC/C=C(/C)CCC=C(C)C)CN(C(CCC(=O)O)C(=O)O)C2=O` (stereo not drawn), the Potency result in test [2] and in test [12] was “inactive” each time. For the same molecule, the Potency in test [4] is 27.1 µM (active); in test [5], 34.1 µM (active); in test [6] it was 3.41 µM (active); in [11] it was 6.31 µM (active); in test [7] it was 2 µM (active); in test [3], 7.94 µM (active). Further, the values for the Potency in test [8] and in test [9] were 2.71 µM (active) and 8.91 µM (active), respectively. The result in test [10] was inactive.

On to `O=C(/C=C/c1ccc(O)c(O)c1)O[C@H]1[C@@H]2C=CO[C@@H](O[C@@H]3O[C@H](CO)[C@@H](O)[C@H](O)[C@H]3O)[C@@H]2[C@@]2(CO)O[C@@H]12`, for which the Potency result in [2] was “inactive”.

Turning to `O=C(O)CC1(O)C(=O)Nc2ccccc21` (stereo not drawn), the Potency result in [2] is “inactive”.

Regarding `C=C1C(O)CC2C(C(=O)O)=COC(O[C@@H]3O[C@H](COC(=O)c4ccc(O)cc4)[C@@H](O)[C@H](O)[C@H]3O)C12` (stereo partly drawn), the Potency entry in test [2] is “inactive”.

As to `C[C@]1(O)CC[C@@H]2C(C(=O)O)=CO[C@@H](O[C@@H]3O[C@H](COC(=O)/C=C/c4ccc(O)c(O)c4)[C@@H](O)[C@H](O)[C@H]3O)[C@@H]21`, the Potency entry in test [2] was “inactive”.

For `O=C(/C=C/c1ccc(O)c(O)c1)O[C@@H]1[C@@H](O)[C@H](OC2CCCCC2O)O[C@H](CO)[C@H]1O` (stereo partly drawn), the Potency entry in test [2] was “inactive”.

`O=C(/C=C/c1ccc(O)c(O)c1)O[C@H]1[C@H](OC2CCCCC2O)O[C@H](CO)[C@@H](O)[C@@H]1O` (stereo partly drawn): the Potency result in test [2] was “inactive”.

Consider `CC(O)C/C=C/C=C/C(=O)OC1C=C2COC(=O)C2(O)C2(C)CCCC(C)(C)C12` (stereo not drawn), for which the Potency entry in [2] is “inactive”.

For `C/C=C/C=C/C=C/C(=O)O[C@@H]1[C@@H](OC)C2=C(C(=O)N(C(CCC(=O)O)C(=O)O)C2)[C@@]2(C)CCCC(C)(C)[C@H]12` (stereo partly drawn), the Potency entry in test [2] and in test [11] was “inactive” throughout. In addition, the Potency was 24.2 µM (active) in test [4]; 9.61 µM (active) in test [5]; 4.82 µM (active) in [6]; 4.47 µM (active) in test [7]; 7.08 µM (active) in [3]; 2.71 µM (active) in [8]. In addition, the Potency is 2.24 µM (active) in test [9] and 15.8 µM (active) in [12]. The outcome in test [10] was inactive.

Turning to `CC(C)c1ccc2c(c1)[C@H](O)CC1[C@@](C)(C(=O)O)CCC[C@]21C` (stereo partly drawn), the Potency entry in test [2] is “inactive”.

`CCCSc1nc(NC2CC2c2ccc(F)c(F)c2)c2nnn(C3CC(OCCO)C(O)C3O)c2n1` (stereo not drawn): the Potency entry in [2] was “inactive”.

Take `CC[C@@H](C)[C@H](NC(=O)C(C)(C)NC(=O)[C@H](CCC(N)=O)NC(=O)C(C)(CC)NC(=O)[C@H](Cc1c[nH]c2ccccc12)NC(C)=O)C(=O)N[C@H](C(=O)NC(C)(C)C(=O)N[C@@H](CC(C)C)C(=O)NC(C)(C)C(=O)N1CCC[C@H]1C(=O)N[C@@H](CCC(N)=O)C(=O)NC(C)(C)C(=O)N1CC(O)C[C@H]1C(=O)NC(C)(CC)C(=O)C1CC[C@@H](C(=O)N[C@@H](Cc2ccccc2)C(=O)NCC(=O)O)N1)C(C)O` (stereo partly drawn) (Ac-W[ξIva]Q[Aib][aIle][Thr(3ξ)][Aib]L[Aib]PQ[Aib][X8]-X9): the activity change, negative = cytotoxicity in test [2] is -19% [at 5.11 µM].
